Experimental data as given in the supplement of paper PMC11732987, “Enantioselective OTUD7B fragment discovery through chemoproteomics screening and high-throughput optimisation” (Communications Chemistry, 2025).

Key:
Experiment in all cases: log2 ratio of Biotin-Ahx-Ub-VS probe labelling (fragment/DMSO); higher = less target engagement (more negative = stronger competition), active = hit call of the paper (q ≤ 0.05, log2 ratio ≤ -1)
Settings in all cases: compound concentration: 200 uM; treatment time: 3 h
USP34 = USP34 (UniProt Q70CQ2)
Chain of USP34 (Q70CQ2 whole entry, the tested form may be a part): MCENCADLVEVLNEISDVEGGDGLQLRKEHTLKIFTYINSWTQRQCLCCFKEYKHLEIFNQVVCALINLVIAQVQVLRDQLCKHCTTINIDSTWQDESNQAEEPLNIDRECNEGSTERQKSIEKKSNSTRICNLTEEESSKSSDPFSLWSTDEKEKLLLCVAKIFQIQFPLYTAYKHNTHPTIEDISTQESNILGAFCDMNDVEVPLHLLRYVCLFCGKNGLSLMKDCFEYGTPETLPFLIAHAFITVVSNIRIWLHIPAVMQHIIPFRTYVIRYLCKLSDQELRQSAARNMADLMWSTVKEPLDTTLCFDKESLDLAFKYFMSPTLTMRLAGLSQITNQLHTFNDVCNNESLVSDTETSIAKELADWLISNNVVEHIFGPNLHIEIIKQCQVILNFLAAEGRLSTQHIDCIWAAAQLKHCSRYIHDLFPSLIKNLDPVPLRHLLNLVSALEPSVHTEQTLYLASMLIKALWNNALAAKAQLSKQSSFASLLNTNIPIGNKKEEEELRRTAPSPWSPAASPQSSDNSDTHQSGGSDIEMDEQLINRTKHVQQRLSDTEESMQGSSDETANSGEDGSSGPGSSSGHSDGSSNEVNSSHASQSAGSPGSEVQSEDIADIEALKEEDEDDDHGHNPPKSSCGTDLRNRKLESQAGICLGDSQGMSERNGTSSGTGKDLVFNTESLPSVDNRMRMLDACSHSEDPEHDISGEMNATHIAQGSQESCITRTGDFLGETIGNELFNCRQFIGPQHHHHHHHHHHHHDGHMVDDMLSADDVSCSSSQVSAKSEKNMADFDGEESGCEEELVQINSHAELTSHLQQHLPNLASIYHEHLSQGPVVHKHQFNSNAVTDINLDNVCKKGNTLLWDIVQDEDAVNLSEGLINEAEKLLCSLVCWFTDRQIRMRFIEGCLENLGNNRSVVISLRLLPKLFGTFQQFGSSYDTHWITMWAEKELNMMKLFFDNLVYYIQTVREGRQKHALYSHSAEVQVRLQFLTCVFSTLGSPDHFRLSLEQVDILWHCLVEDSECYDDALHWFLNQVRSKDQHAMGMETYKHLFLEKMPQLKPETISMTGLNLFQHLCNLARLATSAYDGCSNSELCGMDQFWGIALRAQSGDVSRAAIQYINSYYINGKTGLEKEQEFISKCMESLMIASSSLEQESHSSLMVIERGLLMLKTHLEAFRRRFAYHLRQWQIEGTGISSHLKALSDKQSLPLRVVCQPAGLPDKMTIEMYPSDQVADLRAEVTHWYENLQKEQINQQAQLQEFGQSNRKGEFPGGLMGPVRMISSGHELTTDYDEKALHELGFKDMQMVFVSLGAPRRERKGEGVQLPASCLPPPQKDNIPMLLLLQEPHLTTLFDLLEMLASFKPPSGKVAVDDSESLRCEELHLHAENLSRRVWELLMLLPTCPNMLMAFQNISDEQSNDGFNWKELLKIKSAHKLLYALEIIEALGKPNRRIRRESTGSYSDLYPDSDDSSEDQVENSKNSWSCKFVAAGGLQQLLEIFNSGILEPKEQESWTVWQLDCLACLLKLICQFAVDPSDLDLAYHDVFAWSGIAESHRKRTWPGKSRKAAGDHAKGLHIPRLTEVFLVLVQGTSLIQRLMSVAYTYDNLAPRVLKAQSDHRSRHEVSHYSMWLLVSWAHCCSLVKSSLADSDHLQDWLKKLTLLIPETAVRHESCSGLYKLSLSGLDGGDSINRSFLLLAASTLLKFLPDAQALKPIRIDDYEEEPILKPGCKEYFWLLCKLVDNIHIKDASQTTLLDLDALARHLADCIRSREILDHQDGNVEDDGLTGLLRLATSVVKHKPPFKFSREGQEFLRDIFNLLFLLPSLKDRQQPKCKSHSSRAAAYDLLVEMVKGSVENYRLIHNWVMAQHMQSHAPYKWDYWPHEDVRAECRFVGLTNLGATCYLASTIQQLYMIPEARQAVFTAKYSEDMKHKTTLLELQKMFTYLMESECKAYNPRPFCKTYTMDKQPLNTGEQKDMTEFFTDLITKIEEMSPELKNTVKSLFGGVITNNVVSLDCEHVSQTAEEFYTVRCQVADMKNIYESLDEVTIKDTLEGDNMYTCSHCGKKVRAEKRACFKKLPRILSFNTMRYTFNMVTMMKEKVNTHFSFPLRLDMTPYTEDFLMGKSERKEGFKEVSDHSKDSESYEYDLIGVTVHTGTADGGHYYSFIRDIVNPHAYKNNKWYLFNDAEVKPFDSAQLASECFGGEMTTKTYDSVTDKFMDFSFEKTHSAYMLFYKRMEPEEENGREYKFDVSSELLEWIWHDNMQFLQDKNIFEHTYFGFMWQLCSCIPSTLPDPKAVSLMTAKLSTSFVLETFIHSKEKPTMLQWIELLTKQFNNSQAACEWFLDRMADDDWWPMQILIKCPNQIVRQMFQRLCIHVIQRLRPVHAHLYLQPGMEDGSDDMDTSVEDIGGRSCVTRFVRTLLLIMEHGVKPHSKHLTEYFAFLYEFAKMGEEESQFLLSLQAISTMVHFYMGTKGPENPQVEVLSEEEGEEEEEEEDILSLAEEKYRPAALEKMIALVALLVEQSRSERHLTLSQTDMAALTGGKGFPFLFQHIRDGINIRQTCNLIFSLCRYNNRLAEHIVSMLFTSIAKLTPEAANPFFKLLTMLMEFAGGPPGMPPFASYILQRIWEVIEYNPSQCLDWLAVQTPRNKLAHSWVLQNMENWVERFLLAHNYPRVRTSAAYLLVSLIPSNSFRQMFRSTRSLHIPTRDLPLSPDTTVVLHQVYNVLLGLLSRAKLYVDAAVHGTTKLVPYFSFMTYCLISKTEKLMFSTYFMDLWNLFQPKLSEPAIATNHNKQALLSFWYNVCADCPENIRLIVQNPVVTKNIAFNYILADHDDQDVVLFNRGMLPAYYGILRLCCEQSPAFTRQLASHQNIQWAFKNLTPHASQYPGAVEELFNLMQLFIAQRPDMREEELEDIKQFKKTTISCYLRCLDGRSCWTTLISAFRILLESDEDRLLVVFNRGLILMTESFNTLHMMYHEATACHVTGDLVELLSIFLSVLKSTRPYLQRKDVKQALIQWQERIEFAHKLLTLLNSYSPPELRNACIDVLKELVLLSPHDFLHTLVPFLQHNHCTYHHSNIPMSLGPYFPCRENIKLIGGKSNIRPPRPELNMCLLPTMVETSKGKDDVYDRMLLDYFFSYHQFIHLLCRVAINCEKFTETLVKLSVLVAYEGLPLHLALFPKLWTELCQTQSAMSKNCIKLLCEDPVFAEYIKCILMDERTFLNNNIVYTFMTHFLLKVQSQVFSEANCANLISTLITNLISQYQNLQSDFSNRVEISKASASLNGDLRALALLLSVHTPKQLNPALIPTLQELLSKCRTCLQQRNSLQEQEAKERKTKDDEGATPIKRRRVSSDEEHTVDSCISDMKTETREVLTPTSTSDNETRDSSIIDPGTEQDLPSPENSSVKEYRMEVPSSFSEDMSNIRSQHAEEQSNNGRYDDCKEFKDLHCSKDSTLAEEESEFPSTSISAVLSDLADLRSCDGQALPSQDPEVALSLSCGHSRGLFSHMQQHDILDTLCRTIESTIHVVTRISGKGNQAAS
Procedure, shortened: (§1)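 Labelling with Biotin-Ahx-Ub-VS (0.5 µM final, 1 h) followed a 3 h triplicate treatment of HEK293T lysate (495 µg per sample, Tris/CHAPS/IGEPAL buffer with protease inhibitors) with fragment at 200 µM or vehicle. Labelled DUBs were NeutrAvidin-enriched, digested with LysC and trypsin, and run by diaPASEF LC-MS/MS. The values, average log2 fragment/vehicle ratios by unpaired t-test, come from global-median-normalised Spectronaut label-free quantities. Proteins with ≥2 unique peptides were used.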

USP36 = biological target: T1, USP36 (UniProt Q9P275)
T1 sequence (whole entry): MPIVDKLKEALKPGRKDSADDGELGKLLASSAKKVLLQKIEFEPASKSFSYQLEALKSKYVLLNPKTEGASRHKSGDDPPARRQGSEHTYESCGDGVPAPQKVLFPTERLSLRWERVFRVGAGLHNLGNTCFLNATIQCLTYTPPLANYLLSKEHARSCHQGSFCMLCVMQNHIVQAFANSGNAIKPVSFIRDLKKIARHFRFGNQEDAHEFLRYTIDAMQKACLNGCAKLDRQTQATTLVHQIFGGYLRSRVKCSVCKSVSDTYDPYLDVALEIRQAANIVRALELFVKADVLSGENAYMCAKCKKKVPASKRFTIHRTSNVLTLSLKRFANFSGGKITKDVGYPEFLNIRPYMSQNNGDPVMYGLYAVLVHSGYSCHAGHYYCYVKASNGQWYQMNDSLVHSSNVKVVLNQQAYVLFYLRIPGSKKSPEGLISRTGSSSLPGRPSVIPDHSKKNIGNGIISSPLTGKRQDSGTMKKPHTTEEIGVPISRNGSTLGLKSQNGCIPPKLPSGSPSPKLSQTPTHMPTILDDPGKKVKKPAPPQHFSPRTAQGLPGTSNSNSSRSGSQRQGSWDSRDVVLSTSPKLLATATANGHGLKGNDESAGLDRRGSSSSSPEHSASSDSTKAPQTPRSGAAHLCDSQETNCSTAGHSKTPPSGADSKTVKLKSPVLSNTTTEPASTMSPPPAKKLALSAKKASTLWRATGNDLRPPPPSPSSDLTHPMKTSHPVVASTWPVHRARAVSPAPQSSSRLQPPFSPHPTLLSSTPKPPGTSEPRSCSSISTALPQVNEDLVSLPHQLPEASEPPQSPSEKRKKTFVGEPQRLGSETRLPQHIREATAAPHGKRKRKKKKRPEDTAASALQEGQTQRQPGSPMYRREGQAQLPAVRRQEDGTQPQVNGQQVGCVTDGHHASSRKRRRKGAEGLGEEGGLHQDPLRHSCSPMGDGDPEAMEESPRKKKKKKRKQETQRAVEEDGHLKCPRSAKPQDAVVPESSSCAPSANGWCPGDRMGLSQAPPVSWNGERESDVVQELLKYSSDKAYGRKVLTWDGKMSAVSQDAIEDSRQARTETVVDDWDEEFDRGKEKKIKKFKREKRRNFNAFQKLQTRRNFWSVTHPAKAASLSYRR
Procedure, shortened: as §1

USP38 = biological target: T2, USP38 (UniProt Q8NB14)
T2 sequence (whole entry): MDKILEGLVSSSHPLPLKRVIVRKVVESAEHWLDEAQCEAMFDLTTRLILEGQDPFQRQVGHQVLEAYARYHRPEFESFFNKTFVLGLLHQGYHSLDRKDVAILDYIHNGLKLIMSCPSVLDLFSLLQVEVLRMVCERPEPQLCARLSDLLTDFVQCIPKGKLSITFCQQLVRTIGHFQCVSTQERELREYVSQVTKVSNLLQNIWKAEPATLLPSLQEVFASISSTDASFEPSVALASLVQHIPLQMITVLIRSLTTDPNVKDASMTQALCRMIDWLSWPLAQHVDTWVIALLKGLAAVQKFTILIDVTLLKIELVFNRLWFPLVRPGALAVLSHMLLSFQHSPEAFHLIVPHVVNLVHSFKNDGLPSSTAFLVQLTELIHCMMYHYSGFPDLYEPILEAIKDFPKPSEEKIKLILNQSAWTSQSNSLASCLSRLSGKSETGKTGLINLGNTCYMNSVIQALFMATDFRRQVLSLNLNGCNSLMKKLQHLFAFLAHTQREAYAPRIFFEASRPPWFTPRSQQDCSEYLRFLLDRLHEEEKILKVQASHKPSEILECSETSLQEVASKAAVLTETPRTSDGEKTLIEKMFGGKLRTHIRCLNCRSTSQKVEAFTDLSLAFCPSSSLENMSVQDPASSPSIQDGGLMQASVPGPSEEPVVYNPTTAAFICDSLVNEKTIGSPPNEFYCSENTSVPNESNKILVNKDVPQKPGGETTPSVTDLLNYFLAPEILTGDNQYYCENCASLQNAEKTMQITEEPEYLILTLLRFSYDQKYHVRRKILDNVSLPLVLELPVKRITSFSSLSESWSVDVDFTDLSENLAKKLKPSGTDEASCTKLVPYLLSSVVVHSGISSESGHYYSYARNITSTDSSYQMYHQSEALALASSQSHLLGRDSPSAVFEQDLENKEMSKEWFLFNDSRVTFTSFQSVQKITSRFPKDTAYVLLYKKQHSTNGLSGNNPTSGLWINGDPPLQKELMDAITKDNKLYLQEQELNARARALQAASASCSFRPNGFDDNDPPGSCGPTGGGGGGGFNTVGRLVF
Procedure, shortened: as §1

USP39 = biological target: T3, USP39 (UniProt Q53GS9)
T3 sequence (whole entry): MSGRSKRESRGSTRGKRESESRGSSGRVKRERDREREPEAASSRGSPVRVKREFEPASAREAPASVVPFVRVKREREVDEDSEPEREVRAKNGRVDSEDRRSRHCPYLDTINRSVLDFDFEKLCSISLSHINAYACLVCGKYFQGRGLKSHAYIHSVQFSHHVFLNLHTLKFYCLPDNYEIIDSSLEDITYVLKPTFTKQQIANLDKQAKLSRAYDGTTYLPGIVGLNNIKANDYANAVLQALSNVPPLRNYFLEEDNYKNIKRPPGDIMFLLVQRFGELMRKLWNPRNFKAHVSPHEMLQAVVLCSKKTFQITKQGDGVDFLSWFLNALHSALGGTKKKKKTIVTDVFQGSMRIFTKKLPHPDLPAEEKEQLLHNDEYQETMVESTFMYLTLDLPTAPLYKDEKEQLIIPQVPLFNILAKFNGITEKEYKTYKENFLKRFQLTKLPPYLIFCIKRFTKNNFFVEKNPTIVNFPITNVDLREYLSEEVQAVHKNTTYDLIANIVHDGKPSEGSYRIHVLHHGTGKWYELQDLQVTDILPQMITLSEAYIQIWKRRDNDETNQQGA
Procedure, shortened: as §1

USP4 = biological target: T4, USP4 (UniProt Q13107)
T4 sequence (whole entry): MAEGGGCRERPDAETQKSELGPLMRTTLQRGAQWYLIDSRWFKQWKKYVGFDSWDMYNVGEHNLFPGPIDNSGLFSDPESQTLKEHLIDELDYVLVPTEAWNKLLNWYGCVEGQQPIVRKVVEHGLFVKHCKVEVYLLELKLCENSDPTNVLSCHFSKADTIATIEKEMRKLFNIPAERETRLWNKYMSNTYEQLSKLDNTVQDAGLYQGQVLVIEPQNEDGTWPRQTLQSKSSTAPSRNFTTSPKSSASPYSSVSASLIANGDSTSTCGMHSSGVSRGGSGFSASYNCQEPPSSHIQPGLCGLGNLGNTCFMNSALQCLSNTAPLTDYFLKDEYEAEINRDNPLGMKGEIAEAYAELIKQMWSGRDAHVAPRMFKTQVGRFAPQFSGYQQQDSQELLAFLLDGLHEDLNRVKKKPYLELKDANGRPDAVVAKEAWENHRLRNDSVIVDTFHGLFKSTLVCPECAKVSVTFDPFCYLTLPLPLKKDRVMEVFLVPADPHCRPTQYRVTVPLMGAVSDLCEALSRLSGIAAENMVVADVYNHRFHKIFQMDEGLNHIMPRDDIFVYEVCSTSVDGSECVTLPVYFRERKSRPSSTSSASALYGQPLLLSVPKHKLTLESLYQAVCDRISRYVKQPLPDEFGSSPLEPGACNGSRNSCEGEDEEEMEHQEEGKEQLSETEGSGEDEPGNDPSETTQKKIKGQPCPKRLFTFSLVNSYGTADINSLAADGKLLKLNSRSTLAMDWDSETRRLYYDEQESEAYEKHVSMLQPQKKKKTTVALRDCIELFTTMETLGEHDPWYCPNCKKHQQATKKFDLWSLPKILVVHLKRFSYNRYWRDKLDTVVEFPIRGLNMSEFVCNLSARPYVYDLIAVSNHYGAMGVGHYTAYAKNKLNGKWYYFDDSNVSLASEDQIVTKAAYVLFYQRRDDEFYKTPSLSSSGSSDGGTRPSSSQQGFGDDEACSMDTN
Procedure, shortened: as §1

Measured: log2 ratio of Biotin-Ahx-Ub-VS probe labelling

O=C(CCl)N1CCCN(C(=O)c2ccc(Cl)cc2)CC1
inactive: USP34 -0.425 | USP36 0.0741 | USP38 -0.22 | USP39 -0.317 | USP4 -0.259
